Measured values as given in PubChem BioAssay AID493208 (National Center for Advancing Translational Sciences (NCATS), 2011).
In all, about 44,000 compounds went through this assay and about 340 (0.77%) were called active. Not shown: some 5% with an inconclusive outcome. Calls come from the whole dose curve; as a rule, active = well fitted inhibition curve with a large enough effect; inconclusive = small, poorly fitted or top-dose-only effect; inactive = flat fitted curve, though single readings scatter. The entries come from a sample that favours actives as a whole.

Assay: Acumen qHTS Assay for Inhibitors of the mTORC1 Signaling Pathway in MEF (Tsc2-/-, p53-/-) Cells: Sytravon; note: nearly all actives have a fitted effect of over 50% in size
Settings: phospho-rpS6 immunofluorescence/PI, 24 h; series mostly up to 38.3 µM
Excerpt: NIH Molecular Libraries Probe Production Centers Network [MLPCN] NIH Chemical Genomics Center [NCGC] MLPCN Grant: NS059428-01 Assay Submitter (PI): Blenis, John; Hoffman, Greg; Harvard University NCGC Assay Overview: The mammalian target of rapamycin (mTOR) is an intracellular serine/threonine kinase Aberrant regulation of mTOR signaling plays a causative role in a number of human diseases, including cancer, benign tumors such as lymphangioleiomyomatosis (LAM) and Tuberous Sclerosis Complex (TSC), and metabolic diseases such as diabetes and obesity. This project aims to identify inhibitors of ribosomal protein S6 (rpS6) phosphorylation. The phosphorylation of rpS6 is a key event downstream of mTOR activation. The assay uses a phospho-specific antibody of phospho-rpS6 to detect inhibitors of mTOR activation. Mutations in the Tsc1 and Tsc2 genes are the underlying genetic lesions responsible for TSC, causing constitutive activation of the mTORC1 pathway and leading to profound effects on cell metabolism. Aberrant metabolism in cancer has recently received significant attention as a target to develop therapeutic agents in the treatment of cancer.1 As Tsc2-/- cells have lost the ability to respond to energy and growth factor deprivation, these cells are unable to properly down regulate cellular biosynthetic processes in response to metabolic stress, and are thus extremely sensitive to glucose deprivation-induced death.2 A central goal of this project is to explore the unique cell survival and metabolic properties of cells with Tsc1 or Tsc2 by screening for compounds that selectively target the Tsc2-/- MEFs by screening both Tsc2-/- and WT MEF cell lines. We hope to better understand these aspects of TSC physiology in order to exploit them for therapeutic benefit.
NCGC Acumen Assay Protocol Summary: For quantitative high throughput analysis of mTORC1 signaling, we developed a cell-based assay for immuno-fluorescence based detection of rpS6 phosphorylation on the Acumen Explorer that will be used a platform for the primary small molecule screen. Mouse embryonic fibroblasts (MEFs) are cultured in 1536-well plates using DMEM + 10% FBS. Twenty-four hrs after plating, test compounds (solubilized in DMSO) are delivered and incubated with the cells for 24 hrs at 37 degree Celsius. Following the incubation, media with compound is aspirated and the cells are fixed in 4% paraformaldehyde (PFA) containing PBS + 0.2% TX-100. Next, PFA is aspirated, cells are washed two times with PBS plus 0.2% TX-100 and the cells are blocked for 1 hr at room temperature (blocking buffer: LiCOR Blocking Buffer plus 0.2% TX-100). […] Cells are washed two times with PBS plus 0.2% TX-100, and stained with 10 uM propidium iodide (PI) for 20-25 minutes for cell number measurement (1:500 dilution of Hoescht staining is also added for IN Cell imaging). The plates are scanned on the Acumen Explorer laser scanning instrument (TTP Labtech) using the 488nm laser for simultaneous excitation of the Alexa-488 and PI. […] The normalized phospho-S6 staining is calculated as the ratio of the integrated Alexa 488 intensity divided by the integrated PI intensity for the single concentration rapamycin control (7.5 nM) and DMSO columns. […] Inhibition of the pathway is defined based on the normalized phospho-S6 intensity in rapamycin treated cells. Active cells are defined as those with a normalized phospho-S6 staining above this threshold, and each treatment is reported as the % positive cells in the well, where thresholds are defined by selecting wells with the highest and lowest signal and differentiating between the % non-active and % active populations. In addition to the pathway specific phospho-S6 endpoint, the number of PI stained cells from the Acumen is recorded as a measure of cell viability. The primary screen was performed with a MEF cell line in a defined genetic background, Tsc2-/-, p53-/- cell line stably transfected with an empty vector control (Tsc2-/- MEF).

Potency, inactive:
COc1cc(NC(=O)c2cc(C3CC3)nc3c2c(C)nn3-c2ccccc2)cc(OC)c1
CCOc1ccc(-n2c(C)nc3c(cnn3-c3ccc(C)cc3)c2=O)cc1
Cc1ccc(OCCSc2nc(C)c(Cc3ccccc3)c(=O)[nH]2)cc1
O=C(Cn1c(=O)n(-c2ccc(F)cc2)c(=O)c2sc3ccccc3c21)NC1CCCC1
Cc1cccc(N2CCN(C3=C(c4ccccc4)C(=O)c4ccccc43)CC2)c1C
Cc1cc2ccccc2n1CCNC(=O)c1ccc(F)cc1
COc1ccc(-c2cc(C(F)(F)F)nc(SCC(=O)N(C)Cc3ccccc3)n2)cc1OC
COc1ccc(-n2c(SCC(N)=O)nc3c(oc4ccccc43)c2=O)cc1
COCCNC(=O)CSc1nc(-c2ccccc2)[nH]c1-c1ccc(C)cc1
COc1ccccc1NC(=O)c1cc(S(=O)(=O)NCCc2ccccc2)ccc1F
COc1ccccc1NC(=O)c1sc2nc(C)c(C(=O)Nc3ccc(Cl)cc3)c(-c3ccc(Br)cc3)c2c1N
CCOc1ccccc1C(=O)NCC(c1ccc(N(C)C)cc1)N1CCCC1 (stereo not drawn)
O=C(NCc1ccc2c(c1)CCN2C(=O)c1ccccc1)c1ccccc1
CCOc1ccc(CNCc2c(C(=O)O)c(C)n(Cc3cccc(OC)c3)c2C)cc1OC
CCOc1ccc(-n2c(SCC(=O)NCc3ccccc3)nc3n[nH]c(C)c3c2=N)cc1
CC(C)CCN(C(=O)Nc1ccc(Cl)c(Cl)c1)C(C)c1cccs1 (stereo not drawn)
COc1cc(NC(=O)c2noc3c2CSc2ccccc2-3)cc(OC)c1OC
COc1cc(OC)c(NC(=O)N2CC3CCCN3c3ccccc32)cc1Cl (stereo not drawn)
COc1cccc(CNCc2c(C(=O)O)n(Cc3ccc(C)cc3)c3cc(C)ccc23)c1OC
CCN(CC)c1ccc(NS(=O)(=O)c2cc(-c3cc(C)no3)ccc2C)c(C)c1
COc1ccc(CNC(=O)CSCc2nc(-c3ccccc3F)oc2C)cc1
Cc1nc2c(c(C)nn2-c2ccccc2)c(C)c1CCC(=O)NCCc1ccc(Cl)cc1
CCOc1ccccc1NC(=O)C1=C(C)Nc2ncnn2C1c1ccc(NC(C)=O)cc1 (stereo not drawn)
COc1ccc(-c2nnc(SCC(=O)Nc3ccccc3C)o2)cc1OC
CCC1CCCCN1C(=O)Cn1c(=O)n(CCCCCC(=O)NCc2ccccc2)c(=O)c2sccc21 (stereo not drawn)
CCc1ccc(NC(=O)c2cc(S(=O)(=O)NC3CCCCCC3)ccc2F)cc1
Cc1oc2ccc(O)c(CN3CCOCC3)c2c1C(=O)Nc1cccc(Cl)c1C
CCN(C(=O)Cn1cc(S(=O)(=O)N2CCN(c3ccccc3F)CC2)c2ccccc2c1=O)c1ccc(C)c(C)c1
Cc1ccc(C)c(NC(=O)Cn2ccn(-c3ccc(F)cc3)c(=O)c2=O)c1
COc1ccc(Cc2nc3ccc(C(=O)NCc4ccc(OC)cc4OC)cc3o2)cc1
CCC(=O)NCc1cc(-c2nn(C)c(=O)c3ccccc23)ccc1OC
CCOc1cc(C(=O)NCCc2csc3nc(-c4ccc(C)cc4)nn23)cc(OCC)c1OCC
COc1ccc(Cl)cc1NC(=O)CSc1nc(-c2cccs2)cc(C(F)(F)F)n1
